Among all 310,000 compounds or so, about 1,000 (0.32%) were called active. These entries were drawn from the full list. Entries with a potency or affinity are not part of this list. Unmarked numbers belong to inactive results. No rule for the calls is given here.
assay: Inhibition of PhoP regulon, Salmonella typhi GFP reporter cells, confirmation, 4 h (AID 1850); conditions: Salmonella Typhi PhoP-promoter GFP reporter, fluorescence, at 50 µM, stronger effect = higher value;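 also: 0% = induced wells with vehicle and 100% = uninduced wells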

Compound | inhibition [%]
Cc1cc(C(=O)N/N=C/c2ccc(Br)o2)n[nH]1 | -0.33
O=C1C=CC(=O)N1Cc1ccccc1 | 18.2
O=C1C2C3C=CC(C3)C2C(=O)N1CCCCCCN1C(=O)C2C3C=CC(C3)C2C1=O (stereo unspecified) | 7.17
COc1ccc2nc(-c3ccccc3)nc(C3CCCCC3)c2c1 | -28.1
COc1ccc(Cl)cc1NC(=O)CN(C)C(=O)c1cc2c(s1)CCC(C)C2 (stereo unspecified) | -5.36
Cc1c(CN(C)C)c2c(n1Cc1ccccc1)C(=O)c1ccccc1-2 | 5.65
Cc1c(CN(C)C)c2c(n1C)C(=O)c1ccc(Br)cc1-2 | -10.7
O=C(c1nc2ccccn2c1CNCCn1ccc2ccccc21)N1CCOCC1 | -10.1
COc1ccccc1-c1ccc2nnc(SCC(=O)N3CCCC3)n2n1 | 3.68
Cc1ccccc1-n1c2nc(=O)n(C)c(=O)c-2cc2ccccc21 | -5.45
CCn1nc(-c2ccccc2)nc2c(=O)n(C)c(=O)nc1-2 | 14.7
Cc1ccc(-n2c3nc(=O)n(C)c(=O)c-3cc3ccccc32)cc1 | 8.69
Cn1nc(-c2ccccn2)nc2c(=O)n(C)c(=O)nc1-2 | 13.1
Nc1nonc1-n1nnc(C(=O)N/N=C/c2ccc(F)cc2)c1-c1ccc2c(c1)OCO2 | 3.99
CC(C)c1ccc(NC(=O)C2CCN(S(C)(=O)=O)CC2)cc1 | 9.77
O=C(CN1CCN(c2ccccn2)CC1)NC1CCCC1 | -2.6
CC[C@H]1OC(=O)[C@H](C)[C@@H](O[C@H]2C[C@@](C)(OC)[C@@H](O)[C@H](C)O2)[C@H](C)[C@@H](O[C@@H]2O[C@H](C)C[C@H](N(C)C)[C@H]2O)[C@](C)(O)C[C@@H](C)C(=NOCOCCOC)[C@H](C)[C@@H](O)[C@]1(C)O | -1.81
CCOC(=O)CCC(=O)O[C@H]1[C@H](O[C@@H]2[C@@H](C)[C@H](O[C@H]3C[C@@](C)(OC)[C@@H](O)[C@H](C)O3)[C@@H](C)C(=O)O[C@H](CC)[C@@](C)(O)[C@H](O)[C@@H](C)C(=O)[C@H](C)C[C@@]2(C)O)O[C@H](C)C[C@@H]1N(C)C | 12.7
CCC1OC(=O)C(C)C(OC2C[C@@](C)(OC)C(O)C(C)O2)C(C)C(O[C@@H]2OC(C)CC(N(C)C)C2O)[C@](C)(O)CC(C)C(=NOCOCCOC)C(C)C(O)[C@]1(C)O (stereo partly specified) | 2.39

Compound | inhibition [%]
COc1ccccc1C(C(=O)NCc1ccc(F)cc1)N(C(=O)c1csnn1)C1CC1 (stereo unspecified) | -0.44
CCN(CC)S(=O)(=O)c1ccc(OC)c(NC(=O)c2ccc(-n3cncn3)c([N+](=O)[O-])c2)c1 | 1.29
O=C(Cn1c(=O)oc2ccccc21)NCCc1ccccc1 | -10.1
Cc1cc(C)cc(NC(=O)CSc2nccn2Cc2ccco2)c1 | -0.51
COc1cc(CNC2CCCC2)cc(Cl)c1OCc1ccc(F)cc1 | 7.58
COc1cc(CNCCO)cc(Cl)c1OCc1ccccc1Cl | -3.95
OCCNCc1ccc(OCc2ccc(Cl)cc2Cl)cc1 | 6.74
OCCCCNCc1ccc(OCc2ccccc2Cl)cc1 | 26.2
COc1cc(CNCCO)cc(Br)c1OCc1ccccc1Cl | 9.5
COc1cc(CNCCc2ccccc2)ccc1OCc1ccc(Cl)nc1 | 26.7
COc1cc(CNC2CCCC2)cc(Cl)c1OCc1ccccc1F | 11.7
COc1ccccc1CCNCc1ccc(OC)c(OCc2ccccc2)c1 | -4.13
CC1(C)CC(=O)C2=C(C1)OC(N)=C(C#N)C21C(=O)N2CCCc3cccc1c32 (stereo unspecified) | -2.22
CN(C(=O)COC(=O)c1ccc2[nH]c3c(c2c1)CCCC3)C1CCS(=O)(=O)C1 (stereo unspecified) | -8.01
Cc1ccc(OCCCCN2CCC(C)CC2)cc1 | 15.9
CCOc1cc(CNCCO)cc(Br)c1OCc1ccc(Cl)cc1Cl | 8.42
COc1cc(CNCc2ccccc2)cc(Cl)c1OC | 4
CCOc1cc(CNCCc2ccc(S(N)(=O)=O)cc2)cc(Cl)c1OCc1ccccc1 | 13
COc1cc(CNC(C)(C)CO)cc(Br)c1OCc1ccc(Cl)cc1Cl | 0.08

Compound | inhibition [%]
CC(C)c1ccc(Nc2c([N+](=O)[O-])c(=O)n(C)c3ccccc23)cc1 | 2.08
Cc1ccc2nsnc2c1S(=O)(=O)NCc1ccncc1 | -2.24
Cc1onc(-c2ccccc2)c1-c1nnc(-c2ccccc2C(F)(F)F)o1 | 0.63
C=CCN(c1nc(C)cc(OC)n1)S(=O)(=O)c1ccc(C)cc1 | 0.2
CC(C)(C)c1nnc(NC(=O)c2cccs2)s1 | 10.7
CN1CCN(c2ccc(C(F)(F)F)cc2N)CC1 | 2.28
Cc1nc2cc(C(F)(F)F)ccc2n1C | 1.93
O=C(Nc1ccccc1C(=O)Nc1ccccn1)c1cc(F)c(F)cc1Cl | -1.17
Cc1ccc[n+](-c2nc3ccccc3nc2[N-]S(=O)(=O)c2ccccc2)c1 | -11.4
O=C(/C=C/c1ccc2c(c1)OCO2)c1cccnc1 | 0.98
O=C(Cn1nc(C(F)(F)F)c2c1CCC2)Nc1ccccc1C(F)(F)F | -9.91
COc1ccc(-c2c[n+](CC(=O)OC3CC(C)CCC3C(C)C)c3n2CCC3)cc1 (stereo unspecified) | 1.91
Cn1c(NC(=O)C[n+]2cc(-c3ccc(Cl)cc3)n3c2CCC3)cc(=O)n(C)c1=O | 11.1
CC1CCC(C(C)C)C(OC(=O)C[n+]2cc(-c3ccc(Cl)cc3)n3c2CCCCC3)C1 (stereo unspecified) | 10.8
O=C(C[n+]1cc(-c2ccc(Cl)cc2)n2c1CCCCC2)c1ccccc1 | 1.54
CCc1ccc(Nc2nnc(SCc3cc(=O)n4ccsc4n3)s2)cc1 | -7.77
CCCCNCCCOc1cccc(Cl)c1 | 2.53
CCCCNCCCOc1cc(Cl)ccc1Cl | 6.78
